How the values were obtained:
Experiment in all cases: DAPPL (digital affinity profiling via proximity ligation, sequencing); 10 mM Tris-HCl pH 7.5, 50 mM NaCl, 1 mM DTT, 4% glycerol, room temperature, 30 min; GST-TFs on glutathione beads, 16-mer random dsDNA library, 0.1% formaldehyde crosslink after washing; high values mean tight binding
Settings in all cases: protein: recombinant; tags: N-terminal GST; dsDNA, one strand shown
[1] = biological target: T1, FLI1 (Homo sapiens, UniProt Q01543 1-452)
T1 sequence: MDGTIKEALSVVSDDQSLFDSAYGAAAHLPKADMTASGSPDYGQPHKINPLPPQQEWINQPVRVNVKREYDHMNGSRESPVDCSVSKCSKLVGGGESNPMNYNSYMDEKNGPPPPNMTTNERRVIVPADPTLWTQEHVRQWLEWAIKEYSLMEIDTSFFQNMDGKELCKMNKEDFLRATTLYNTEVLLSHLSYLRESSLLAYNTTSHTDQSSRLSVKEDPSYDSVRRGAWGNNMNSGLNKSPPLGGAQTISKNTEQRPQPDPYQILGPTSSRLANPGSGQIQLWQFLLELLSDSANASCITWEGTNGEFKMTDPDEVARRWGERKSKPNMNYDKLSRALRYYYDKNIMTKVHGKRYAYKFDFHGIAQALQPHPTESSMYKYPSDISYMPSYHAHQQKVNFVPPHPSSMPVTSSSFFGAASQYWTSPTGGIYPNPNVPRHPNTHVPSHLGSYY
How it was run: (§1)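 Pools were built from human transcription factors expressed in yeast as GST fusions, captured on glutathione beads and DNA-barcoded, along with a tag-only sample. Incubation with 200 nmole of a 16-mer random double-stranded DNA library lasted 30 min at room temperature in Tris/NaCl/DTT/glycerol buffer, and was followed by washing, 0.1% formaldehyde crosslinking, proximity ligation, PCR amplification and Illumina NextSeq500 sequencing. Binding signal is the quotient of each hexamer's read frequency for a factor and its frequency for the tag-only sample.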

[2] = biological target: T2, ELK1 (Homo sapiens, UniProt P19419 1-428)
T2 sequence: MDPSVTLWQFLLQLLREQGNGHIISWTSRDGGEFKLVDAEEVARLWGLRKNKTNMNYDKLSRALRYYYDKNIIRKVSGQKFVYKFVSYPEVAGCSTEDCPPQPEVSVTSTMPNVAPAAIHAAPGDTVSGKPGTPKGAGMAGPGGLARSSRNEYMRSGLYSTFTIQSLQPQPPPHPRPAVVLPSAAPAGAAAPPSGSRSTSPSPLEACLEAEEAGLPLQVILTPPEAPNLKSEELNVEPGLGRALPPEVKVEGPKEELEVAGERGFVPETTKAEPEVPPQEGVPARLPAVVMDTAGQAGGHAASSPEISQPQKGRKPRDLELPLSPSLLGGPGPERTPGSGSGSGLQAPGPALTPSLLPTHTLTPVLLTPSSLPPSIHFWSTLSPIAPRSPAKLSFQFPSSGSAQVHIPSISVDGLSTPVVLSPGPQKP
How it was run: as §1

[3] = biological target: T3, GABPA (Homo sapiens, UniProt Q06546 1-454)
T3 sequence: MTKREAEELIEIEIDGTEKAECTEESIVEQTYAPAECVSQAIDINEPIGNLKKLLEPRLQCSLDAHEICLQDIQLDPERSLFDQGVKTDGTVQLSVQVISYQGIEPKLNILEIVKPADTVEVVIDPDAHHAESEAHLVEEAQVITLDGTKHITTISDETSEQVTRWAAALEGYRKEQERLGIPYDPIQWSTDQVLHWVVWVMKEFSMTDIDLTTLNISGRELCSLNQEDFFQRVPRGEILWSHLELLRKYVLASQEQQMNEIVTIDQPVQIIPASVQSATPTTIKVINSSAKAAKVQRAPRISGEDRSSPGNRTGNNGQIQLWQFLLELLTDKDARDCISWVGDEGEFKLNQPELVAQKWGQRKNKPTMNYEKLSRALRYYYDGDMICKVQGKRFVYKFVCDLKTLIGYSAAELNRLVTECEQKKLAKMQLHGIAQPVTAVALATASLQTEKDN
How it was run: as §1

[4] = biological target: T4, ERG (Homo sapiens, UniProt P11308 1-479)
T4 sequence: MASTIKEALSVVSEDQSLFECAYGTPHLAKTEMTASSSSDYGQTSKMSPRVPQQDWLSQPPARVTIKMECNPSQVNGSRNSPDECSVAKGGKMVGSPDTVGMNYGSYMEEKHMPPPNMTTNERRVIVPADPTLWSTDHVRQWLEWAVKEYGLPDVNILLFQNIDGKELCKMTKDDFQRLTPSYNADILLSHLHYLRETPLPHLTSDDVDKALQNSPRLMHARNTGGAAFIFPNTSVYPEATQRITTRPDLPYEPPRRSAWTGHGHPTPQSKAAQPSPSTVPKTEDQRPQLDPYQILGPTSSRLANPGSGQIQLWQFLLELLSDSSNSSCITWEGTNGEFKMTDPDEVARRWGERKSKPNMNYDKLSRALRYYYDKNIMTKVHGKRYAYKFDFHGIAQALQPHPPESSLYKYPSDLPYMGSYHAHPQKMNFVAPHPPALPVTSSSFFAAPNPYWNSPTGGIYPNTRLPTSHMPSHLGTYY
How it was run: as §1

[5] = biological target: ELF1 (Homo sapiens, UniProt P32519 1-619)
ELF1, sequence (P32519 whole entry): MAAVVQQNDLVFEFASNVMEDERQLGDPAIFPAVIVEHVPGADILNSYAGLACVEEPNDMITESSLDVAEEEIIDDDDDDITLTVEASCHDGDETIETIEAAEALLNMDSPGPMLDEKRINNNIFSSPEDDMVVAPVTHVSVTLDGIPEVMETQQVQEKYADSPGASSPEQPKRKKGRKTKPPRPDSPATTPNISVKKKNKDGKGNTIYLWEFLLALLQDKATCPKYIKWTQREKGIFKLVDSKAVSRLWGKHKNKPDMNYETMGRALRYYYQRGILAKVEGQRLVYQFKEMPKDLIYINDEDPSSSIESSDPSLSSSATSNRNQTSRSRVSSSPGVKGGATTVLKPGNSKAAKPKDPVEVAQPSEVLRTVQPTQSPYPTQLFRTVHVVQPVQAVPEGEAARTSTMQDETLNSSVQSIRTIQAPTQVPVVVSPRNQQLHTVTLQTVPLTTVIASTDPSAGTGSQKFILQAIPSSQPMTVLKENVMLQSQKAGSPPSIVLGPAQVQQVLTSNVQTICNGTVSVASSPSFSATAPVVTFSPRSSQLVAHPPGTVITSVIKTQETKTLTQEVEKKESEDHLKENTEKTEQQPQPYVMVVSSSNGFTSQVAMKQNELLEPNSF
How it was run: as §1

[6] = biological target: T5, EHF (Homo sapiens, UniProt Q9NZC4 1-300)
T5 sequence: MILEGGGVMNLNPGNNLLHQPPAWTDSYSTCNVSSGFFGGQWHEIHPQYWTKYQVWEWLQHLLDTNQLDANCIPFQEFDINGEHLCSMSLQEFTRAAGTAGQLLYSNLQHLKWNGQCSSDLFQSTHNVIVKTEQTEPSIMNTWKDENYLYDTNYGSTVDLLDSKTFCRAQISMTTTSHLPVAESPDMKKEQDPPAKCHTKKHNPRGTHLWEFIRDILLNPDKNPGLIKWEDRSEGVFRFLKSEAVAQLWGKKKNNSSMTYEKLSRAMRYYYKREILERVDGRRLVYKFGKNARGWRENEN
How it was run: as §1

[7] = biological target: SPI1 (Homo sapiens, UniProt P17947 1-270)
How it was run: as §1

[8] = biological target: SPIB (Homo sapiens, UniProt Q01892 1-262)
SPIB, sequence (Q01892 whole entry): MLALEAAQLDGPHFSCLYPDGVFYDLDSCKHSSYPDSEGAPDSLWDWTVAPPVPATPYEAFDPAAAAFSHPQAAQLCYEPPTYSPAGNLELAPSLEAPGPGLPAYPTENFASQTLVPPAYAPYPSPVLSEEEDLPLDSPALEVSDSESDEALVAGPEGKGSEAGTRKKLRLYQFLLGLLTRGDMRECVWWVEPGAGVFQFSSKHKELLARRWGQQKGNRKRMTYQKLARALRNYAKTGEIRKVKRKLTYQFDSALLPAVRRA
How it was run: as §1

[9] = biological target: T6, FEV (Homo sapiens, UniProt Q99581 1-238)
T6 sequence: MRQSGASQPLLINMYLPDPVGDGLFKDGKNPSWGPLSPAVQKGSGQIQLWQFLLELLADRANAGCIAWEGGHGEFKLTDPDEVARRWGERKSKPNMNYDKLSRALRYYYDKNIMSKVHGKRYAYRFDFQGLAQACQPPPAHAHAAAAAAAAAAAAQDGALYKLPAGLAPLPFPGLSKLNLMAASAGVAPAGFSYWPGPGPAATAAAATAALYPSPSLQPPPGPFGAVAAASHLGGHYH
How it was run: as §1

[10] = biological target: ETV5 (Homo sapiens, UniProt P41161 1-510)
ETV5, sequence (P41161 whole entry): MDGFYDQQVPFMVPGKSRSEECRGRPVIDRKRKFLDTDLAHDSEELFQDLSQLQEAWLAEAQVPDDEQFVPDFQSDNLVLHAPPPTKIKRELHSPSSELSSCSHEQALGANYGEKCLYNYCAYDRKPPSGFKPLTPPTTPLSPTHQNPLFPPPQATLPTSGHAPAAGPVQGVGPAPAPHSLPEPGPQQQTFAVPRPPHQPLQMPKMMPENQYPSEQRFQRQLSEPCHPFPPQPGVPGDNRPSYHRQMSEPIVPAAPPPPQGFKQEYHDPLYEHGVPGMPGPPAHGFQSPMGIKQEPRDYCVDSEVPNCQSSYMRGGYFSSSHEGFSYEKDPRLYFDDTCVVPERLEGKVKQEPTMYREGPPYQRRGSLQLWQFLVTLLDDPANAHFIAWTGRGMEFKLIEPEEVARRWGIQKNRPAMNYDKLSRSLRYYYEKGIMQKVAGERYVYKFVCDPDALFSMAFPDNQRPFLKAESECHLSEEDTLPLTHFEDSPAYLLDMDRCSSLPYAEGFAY
How it was run: as §1

[11] = biological target: ELF4 (Homo sapiens, UniProt Q99607 1-663)
ELF4, sequence (Q99607 whole entry): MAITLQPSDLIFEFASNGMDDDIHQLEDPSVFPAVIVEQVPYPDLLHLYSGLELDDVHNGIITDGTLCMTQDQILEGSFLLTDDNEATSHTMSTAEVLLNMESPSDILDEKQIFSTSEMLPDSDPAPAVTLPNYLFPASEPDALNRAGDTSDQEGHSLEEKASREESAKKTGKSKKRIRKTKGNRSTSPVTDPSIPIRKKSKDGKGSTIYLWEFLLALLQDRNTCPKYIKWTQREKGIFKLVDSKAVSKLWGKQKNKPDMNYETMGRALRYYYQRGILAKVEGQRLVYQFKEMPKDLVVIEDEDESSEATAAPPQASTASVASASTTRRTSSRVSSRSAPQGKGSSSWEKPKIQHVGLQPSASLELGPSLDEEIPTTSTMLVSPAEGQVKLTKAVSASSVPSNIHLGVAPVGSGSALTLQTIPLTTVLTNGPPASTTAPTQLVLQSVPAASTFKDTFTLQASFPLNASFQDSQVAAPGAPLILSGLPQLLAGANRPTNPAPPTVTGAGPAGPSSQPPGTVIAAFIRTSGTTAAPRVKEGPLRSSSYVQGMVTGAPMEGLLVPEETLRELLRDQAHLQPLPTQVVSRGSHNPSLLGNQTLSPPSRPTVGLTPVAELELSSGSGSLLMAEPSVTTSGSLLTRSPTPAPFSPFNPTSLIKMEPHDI
How it was run: as §1

[12] = biological target: T7, ETV2 (Homo sapiens, UniProt O00321 1-342)
T7 sequence: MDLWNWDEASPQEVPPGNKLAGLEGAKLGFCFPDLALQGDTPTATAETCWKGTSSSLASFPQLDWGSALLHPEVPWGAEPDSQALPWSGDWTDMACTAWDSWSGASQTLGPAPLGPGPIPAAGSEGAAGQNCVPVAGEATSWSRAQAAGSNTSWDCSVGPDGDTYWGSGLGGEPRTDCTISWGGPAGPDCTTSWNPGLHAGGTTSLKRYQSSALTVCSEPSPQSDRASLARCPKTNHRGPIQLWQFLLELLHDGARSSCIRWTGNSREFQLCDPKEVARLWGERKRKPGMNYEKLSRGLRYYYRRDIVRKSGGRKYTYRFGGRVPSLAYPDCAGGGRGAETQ
How it was run: as §1

[13] = biological target: T8, ELF3 (Homo sapiens, UniProt P78545 1-371)
T8 sequence: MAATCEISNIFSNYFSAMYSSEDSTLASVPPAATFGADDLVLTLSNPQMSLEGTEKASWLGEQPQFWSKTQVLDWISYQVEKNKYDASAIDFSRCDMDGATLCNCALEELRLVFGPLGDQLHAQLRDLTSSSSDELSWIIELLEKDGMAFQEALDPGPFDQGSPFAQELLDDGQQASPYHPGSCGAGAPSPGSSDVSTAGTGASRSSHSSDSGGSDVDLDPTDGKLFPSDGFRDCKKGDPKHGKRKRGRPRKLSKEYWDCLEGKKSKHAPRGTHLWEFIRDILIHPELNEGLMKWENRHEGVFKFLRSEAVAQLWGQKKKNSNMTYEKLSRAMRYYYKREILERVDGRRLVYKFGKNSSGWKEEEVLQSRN
How it was run: as §1

[14] = biological target: ETV1 (Homo sapiens, UniProt P50549 1-477)
ETV1, sequence (P50549 whole entry): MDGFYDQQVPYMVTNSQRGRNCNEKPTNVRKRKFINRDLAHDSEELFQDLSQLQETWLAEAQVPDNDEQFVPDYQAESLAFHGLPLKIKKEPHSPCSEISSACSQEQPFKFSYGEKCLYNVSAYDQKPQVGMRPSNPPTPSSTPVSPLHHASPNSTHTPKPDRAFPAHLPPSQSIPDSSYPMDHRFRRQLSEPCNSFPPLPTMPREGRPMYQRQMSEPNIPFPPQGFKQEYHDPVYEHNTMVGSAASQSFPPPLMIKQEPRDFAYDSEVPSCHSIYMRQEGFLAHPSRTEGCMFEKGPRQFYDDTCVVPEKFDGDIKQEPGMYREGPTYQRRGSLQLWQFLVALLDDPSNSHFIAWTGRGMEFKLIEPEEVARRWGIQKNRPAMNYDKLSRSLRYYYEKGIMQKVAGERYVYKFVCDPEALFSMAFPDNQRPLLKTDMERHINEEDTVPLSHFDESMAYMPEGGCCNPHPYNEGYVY
How it was run: as §1

[15] = biological target: T9, ERF (Homo sapiens, UniProt P50548 1-548)
T9 sequence: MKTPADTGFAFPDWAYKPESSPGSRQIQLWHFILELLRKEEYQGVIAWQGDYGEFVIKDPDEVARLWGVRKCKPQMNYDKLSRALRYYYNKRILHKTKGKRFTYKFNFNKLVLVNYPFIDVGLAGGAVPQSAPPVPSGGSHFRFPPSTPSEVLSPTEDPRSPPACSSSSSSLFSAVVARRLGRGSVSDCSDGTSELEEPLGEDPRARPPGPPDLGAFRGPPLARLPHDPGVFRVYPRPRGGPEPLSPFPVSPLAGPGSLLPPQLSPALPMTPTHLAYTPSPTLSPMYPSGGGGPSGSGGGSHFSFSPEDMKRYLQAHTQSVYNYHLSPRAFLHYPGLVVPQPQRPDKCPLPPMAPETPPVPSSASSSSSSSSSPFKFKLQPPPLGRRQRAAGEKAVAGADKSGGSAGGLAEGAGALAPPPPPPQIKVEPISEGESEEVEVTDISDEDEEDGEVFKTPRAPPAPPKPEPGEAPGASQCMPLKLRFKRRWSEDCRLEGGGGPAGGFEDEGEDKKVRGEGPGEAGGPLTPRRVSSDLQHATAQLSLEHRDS
How it was run: as §1

[16] = biological target: T10, ETV3L (Homo sapiens, UniProt Q6ZN32 1-361)
T10 sequence: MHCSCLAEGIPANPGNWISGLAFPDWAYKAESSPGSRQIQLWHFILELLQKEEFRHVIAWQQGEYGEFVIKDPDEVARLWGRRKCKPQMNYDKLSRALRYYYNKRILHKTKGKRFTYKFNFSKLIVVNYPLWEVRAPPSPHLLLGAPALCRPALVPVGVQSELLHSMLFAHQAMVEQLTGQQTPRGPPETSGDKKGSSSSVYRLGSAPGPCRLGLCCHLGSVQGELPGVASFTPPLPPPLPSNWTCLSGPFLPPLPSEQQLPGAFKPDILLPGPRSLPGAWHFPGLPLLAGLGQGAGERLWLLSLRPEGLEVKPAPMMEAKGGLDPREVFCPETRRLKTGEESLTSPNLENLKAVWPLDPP
How it was run: as §1

[17] = biological target: T11, ETS2 (Homo sapiens, UniProt P15036 1-469)
T11 sequence: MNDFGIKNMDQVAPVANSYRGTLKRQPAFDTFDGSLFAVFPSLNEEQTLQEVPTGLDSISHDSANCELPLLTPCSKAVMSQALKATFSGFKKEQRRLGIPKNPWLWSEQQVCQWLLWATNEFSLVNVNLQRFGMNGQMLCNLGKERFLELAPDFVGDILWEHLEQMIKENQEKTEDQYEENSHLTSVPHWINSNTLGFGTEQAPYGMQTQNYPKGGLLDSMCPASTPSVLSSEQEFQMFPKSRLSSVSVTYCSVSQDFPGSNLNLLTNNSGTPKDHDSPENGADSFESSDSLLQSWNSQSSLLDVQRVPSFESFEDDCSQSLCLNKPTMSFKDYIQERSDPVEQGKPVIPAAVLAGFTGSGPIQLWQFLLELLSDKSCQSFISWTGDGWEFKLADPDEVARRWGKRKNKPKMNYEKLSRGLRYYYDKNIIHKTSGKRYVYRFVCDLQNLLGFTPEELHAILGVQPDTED
How it was run: as §1

[18] = biological target: T12, ETV7 (Homo sapiens, UniProt Q9Y603 1-341)
T12 sequence: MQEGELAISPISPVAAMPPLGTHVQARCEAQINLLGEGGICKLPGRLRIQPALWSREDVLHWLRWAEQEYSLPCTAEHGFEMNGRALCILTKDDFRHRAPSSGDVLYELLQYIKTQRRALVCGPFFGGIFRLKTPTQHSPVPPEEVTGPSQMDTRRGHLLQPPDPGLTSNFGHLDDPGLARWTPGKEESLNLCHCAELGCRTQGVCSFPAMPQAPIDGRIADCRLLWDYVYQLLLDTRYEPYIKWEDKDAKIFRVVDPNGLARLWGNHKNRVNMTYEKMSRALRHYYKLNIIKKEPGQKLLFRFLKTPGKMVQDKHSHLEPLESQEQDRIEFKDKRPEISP
How it was run: as §1

[19] = biological target: T13, ETV3 (Homo sapiens, UniProt P41162-2 1-143)
T13 sequence: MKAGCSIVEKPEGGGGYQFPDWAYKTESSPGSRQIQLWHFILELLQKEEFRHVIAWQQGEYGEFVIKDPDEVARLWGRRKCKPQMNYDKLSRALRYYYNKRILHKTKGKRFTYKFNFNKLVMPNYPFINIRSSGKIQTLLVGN
How it was run: as §1

[20] = biological target: ETV6 (Homo sapiens, UniProt P41212 1-452)
ETV6, sequence (P41212 whole entry): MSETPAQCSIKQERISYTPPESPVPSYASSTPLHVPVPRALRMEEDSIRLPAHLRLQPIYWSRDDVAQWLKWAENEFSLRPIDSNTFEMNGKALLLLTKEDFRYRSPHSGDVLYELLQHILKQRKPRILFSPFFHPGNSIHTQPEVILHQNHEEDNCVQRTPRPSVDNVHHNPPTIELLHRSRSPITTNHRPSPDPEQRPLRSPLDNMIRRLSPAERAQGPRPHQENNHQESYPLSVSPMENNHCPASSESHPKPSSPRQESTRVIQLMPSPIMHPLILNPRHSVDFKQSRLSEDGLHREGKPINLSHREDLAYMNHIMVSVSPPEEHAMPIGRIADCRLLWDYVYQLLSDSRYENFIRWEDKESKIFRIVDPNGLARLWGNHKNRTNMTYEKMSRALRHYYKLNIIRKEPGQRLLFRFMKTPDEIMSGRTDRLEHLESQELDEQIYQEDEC
How it was run: as §1

AAACCG
binding signal [1]: 1.05 fold enrichment (6-mer frequency, TF over GST control) | binding signal [2]: 1.05 fold enrichment (6-mer frequency, TF over GST control) | binding signal [3]: 1.07 fold enrichment (6-mer frequency, TF over GST control) | binding signal [4]: 1.13 fold enrichment (6-mer frequency, TF over GST control) | binding signal [5]: 1.12 fold enrichment (6-mer frequency, TF over GST control) | binding signal [6]: 1.08 fold enrichment (6-mer frequency, TF over GST control) | binding signal [7]: 1.25 fold enrichment (6-mer frequency, TF over GST control) | binding signal [8]: 1.05 fold enrichment (6-mer frequency, TF over GST control) | binding signal [9]: 1.33 fold enrichment (6-mer frequency, TF over GST control) | binding signal [10]: 1.07 fold enrichment (6-mer frequency, TF over GST control) | binding signal [11]: 1.07 fold enrichment (6-mer frequency, TF over GST control) | binding signal [12]: 1.03 fold enrichment (6-mer frequency, TF over GST control) | binding signal [13]: 1.07 fold enrichment (6-mer frequency, TF over GST control) | binding signal [14]: 1.18 fold enrichment (6-mer frequency, TF over GST control) | binding signal [15]: 1.1 fold enrichment (6-mer frequency, TF over GST control) | binding signal [16]: 1.06 fold enrichment (6-mer frequency, TF over GST control) | binding signal [17]: 1 fold enrichment (6-mer frequency, TF over GST control) | binding signal [18]: 1.04 fold enrichment (6-mer frequency, TF over GST control) | binding signal [19]: 1.08 fold enrichment (6-mer frequency, TF over GST control) | binding signal [20]: 1.05 fold enrichment (6-mer frequency, TF over GST control)

— paper PMC7862700, “An all-to-all approach to the identification of sequence-specific readers for epigenetic DNA modifications on cytosine”
